Results on 57 molecules are retold here after PubChem BioAssay AID485317 (Broad Institute, 2010).

Each structure is given as a SMILES string. Among all 290,000 compounds or so, about 11,000 (3.8%) were called active. This is one part of a sample in which actives are shown more often than they occur.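 How the source made its calls: active means mean replicate inhibition above about 79%, with every replicate also reaching it (limit read from the data); inconclusive means only one of the two criteria met; inactive means mean below limit and not every replicate reaching it.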

For the assay, the target named is FAD-linked sulfhydryl oxidase ALR (Homo sapiens) (UniProt P55789). The assay can be described thus: inhibitors of human ALR sulfhydryl oxidase, primary screen, biochemical, H2O2 detection, HRP-luminol luminescence, single point (AID 485317). The note with it: purified ALR, DTT oxidation, active compounds read high, concentration not given here.
FAD-linked sulfhydryl oxidase ALR (Homo sapiens), sequence (P55789 whole entry, looked up): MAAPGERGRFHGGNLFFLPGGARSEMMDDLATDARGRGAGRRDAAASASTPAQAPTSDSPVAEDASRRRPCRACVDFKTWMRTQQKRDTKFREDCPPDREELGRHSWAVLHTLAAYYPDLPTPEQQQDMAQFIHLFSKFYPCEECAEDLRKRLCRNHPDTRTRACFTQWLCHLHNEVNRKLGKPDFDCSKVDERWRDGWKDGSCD
Regarding `Cc1ccn(CCC(=O)N2c3ccccc3CC2C)n1` (configuration not stated), the inhibition was -7.69% (inactive).
Under `CCOc1ccc(NC(=O)CN(C)C(=O)Cc2sc(C)nc2-c2ccc(F)cc2)cc1OCC` stands -2.09% (inactive); under `O=C(C[n+]1ccccc1)N/N=C/c1ccc(O)cc1`, 98.9% (active); under `Cc1cc(NC(=O)CSc2nc(C(C)C)nc3sc4c(c23)CCC(C)C4)no1` (configuration not stated), -10.2% (inactive).
Under `CSc1nnc(NC(=O)c2nc(S(=O)(=O)Cc3ccc(C)cc3)ncc2Cl)s1` stands 8.89% (inactive); under `Cc1ccc(NC(=O)NC2CCCCC2)cc1S(=O)(=O)N1CCOCC1`, 74.4% (inactive); under `CCC1=Nc2cc(C(=O)NCCN3CCCC3)ccc2Sc2ccc(C)cc21`, -17.3% (inactive).
The same measure for `CCN(CC(=O)Nc1c(F)cccc1F)C(=O)c1ccc(-c2ccccc2)cc1`: -12% (inactive); for `CC1CC(=NNC(=O)C2COc3ccccc3O2)CC(C)(C)C1` (configuration not stated): 14.3% (inactive).
Turning to `O=c1cnnc(Nc2ccccc2)[nH]1`, the inhibition was 1.2% (inactive).
Under `CN(C)c1ccc(-n2cccc2/C=N/n2cnnc2)cc1` stands 98.6% (active).
Under `COc1ccc(-c2nnc(SCC(=O)Nc3cccnc3Cl)n2C)cc1` stands -3.14% (inactive); under `Cc1cccc(C(=O)NNC(=O)c2cccc([N+](=O)[O-])c2)c1`, 2.77% (inactive).
Regarding `COc1ccc(Br)cc1/C=N/NC(=O)c1cccc(S(=O)(=O)N2CCOCC2)c1`, the inhibition was -1.11% (inactive).
Under `COC(=O)c1ccc(CSc2nncn2N)cc1` stands -17.1% (inactive).
The same measure for `C=CCn1c(SCC(=O)CC(=O)OCC)nc2cc(C(=O)N3CCC(C(N)=O)CC3)ccc2c1=O`: 26.8% (inactive).
The same measure for `Oc1c(Br)cc(/C=N/NC(=S)NCC2CCCO2)cc1Br` (configuration not stated): 96.2% (active).
Regarding `CCOc1cc(/C=C(\C#N)c2nc(-c3cccs3)c(NC(C)=O)s2)ccc1O`, the inhibition is -22.4% (inactive).
The same measure for `c1ccc2cc(CCCc3cc4ccccc4cn3)ncc2c1`: 2.21% (inactive).
Take `O=[N+]([O-])c1cccc(Nc2c3ccccc3nc3ccccc23)c1`: the inhibition was -6.1% (inactive).
Regarding `Cc1ccc(CSCC(N)C(=O)O)cc1` (configuration not stated), the inhibition was 99.1% (active).
The same measure for `Cc1cccc(CS(=O)(=O)c2ncc(Cl)c(C(=O)Nc3ccc(F)cc3)n2)c1`: 98.4% (active); for `COc1ccc(C(=O)Nc2ccccc2C(=O)NCc2ccco2)cc1`: -4.1% (inactive); for `FC(F)(F)c1nnc2sc(-c3ccco3)nn12`: -7.15% (inactive).
The same measure for `COc1cccc(NC(=O)COC(=O)c2ccc3ccccc3n2)c1`: -1.64% (inactive); for `O=C(O)c1ccccc1C(=O)Nc1nc(-c2ccccc2)cs1`: -5.73% (inactive).
Under `CCN(/N=C/c1ccccc1)c1cc(=O)n(C)c(=O)[nH]1` stands -9.29% (inactive); under `O=C(CCl)NNc1cccc(Cl)n1`, 98.1% (active).
Regarding `COC(=O)/C=C\C(=O)Nc1cccc([N+](=O)[O-])c1`, the inhibition is 97.8% (active).
The same measure for `COc1ccccc1CNC(=O)c1ccc(Cl)c(S(=O)(=O)N2CCCC2)c1`: -3.23% (inactive); for `O=C(NCc1ccc2c(c1)OCO2)c1c(-c2ccsc2)sc2ccccc12`: 3.11% (inactive); for `COCC(=O)Nc1c(I)c(C(=O)NCC(O)CO)c(I)c(C(=O)N(C)CC(O)CO)c1I` (configuration not stated): -12.2% (inactive).
Under `Cc1ccc(NC(=O)C(c2ccccc2)N2CCN(C(=O)c3ccco3)CC2)cc1` (configuration not stated) stands -2.06% (inactive); under `COC(C/C=C/C(=O)[C@@H](C)OCc1ccccc1)OC`, 55.7% (inactive).
Under `COc1cc(OC)c(N2CC(C(=O)Nc3cc(Cl)ccc3N3CCOCC3)CC2=O)cc1Cl` (configuration not stated) stands -7.16% (inactive); under `CC(=O)NCc1ccc(-c2csc(NC(=O)CCCc3nc4ccccc4c(=O)[nH]3)n2)cc1`, -5.1% (inactive); under `CCOC(=O)CSC1=N/C(=C/c2ccc(-n3cncn3)cc2)C(=O)N1C(C)=O`, 97.6% (active).
Consider `Cc1ccc(S(=O)(=O)N2CCN(C(=O)CN3C(=O)NC(C)(c4ccc(Cl)cc4)C3=O)CC2)c(C)c1` (configuration not stated), for which the inhibition is -8.79% (inactive).
Under `CCS(=O)(=O)N1Cc2ccccc2CC1C(=O)Nc1ccc(OC)cc1OC` (configuration not stated) stands -16.1% (inactive); under `CCCN(C(=O)c1nc2nccc(C)n2n1)c1c(N)n(Cc2ccccc2)c(=O)[nH]c1=O`, 1.52% (inactive); under `Cc1ccc(Cn2c(SCC(=O)N/N=C/c3ccccc3OCC(=O)O)nc3ccccc32)cc1`, -5.09% (inactive).
As for `Cc1cc(C)cc(C(=O)NC2C(=O)N3C(C(=O)O)=C(CSc4nnc(C)s4)CSC23)c1` (configuration not stated), the inhibition was 98% (active).
The same measure for `COc1ccc(Cl)cc1NC(=O)CN(C)C(=O)c1cc2ccccc2cc1OC`: -4.22% (inactive); for `Cc1cccc2c(=O)n3c(nc12)CCCCC3`: -3.58% (inactive); for `Clc1ccc(Nc2nc(-c3cccs3)cs2)nc1`: -1.13% (inactive).
Consider `CCN(CC)C(CNC(=O)CSc1nnnn1-c1cccc(F)c1)c1ccco1` (configuration not stated), for which the inhibition was -5.32% (inactive).
With `COc1ccc(Cl)cc1C(=O)OCC(=O)NCc1cccs1`, the inhibition is -0.428% (inactive).
The same measure for `O=c1cc(O)nc(SCc2ccccc2Cl)[nH]1`: 100% (active).
Under `Cc1ccc(C(=O)OCC(=O)N2CCCCCC2)cc1S(=O)(=O)N1CCOCC1` stands -22.6% (inactive); under `Cc1cc(C)c(-c2c(O)c3ccccc3n(C)c2=O)c(C)c1`, -13.7% (inactive).
Take `Cc1ccc(NNC(=O)c2c(F)cccc2Cl)cc1Cl`: the inhibition was 98.7% (active).
The same measure for `CCOc1cc2[nH]c(=S)n(Cc3ccc(C(=O)N4CCN(C)CC4)cc3)c(=O)c2cc1OCC`: -0.332% (inactive); for `Cc1ccc(CNC(=O)c2cc(-c3ccccc3C)n(CC3CC(c4cccc([N+](=O)[O-])c4)=NO3)n2)cc1` (configuration not stated): -3.66% (inactive); for `O=C(NCCC1CCCCN1S(=O)(=O)c1ccc(F)cc1)C(=O)NC1CC1` (configuration not stated): -2.2% (inactive).
The same measure for `O=S(=O)(NCCCc1ccccc1)c1ccc(Br)cc1`: 2.4% (inactive); for `CCOC(=O)NN1C(=O)c2ccccc2NC1c1cccc(O)c1` (configuration not stated): -18.3% (inactive).
As for `O=C(Nc1cccc(S(=O)(=O)N2CCCC2)c1)c1cncc(Br)c1`, the inhibition is -0.493% (inactive).
